# According to PubChem BioAssay AID2284324 (EPA ToxCast):
# Results filed as inconclusive are left out. Calls of active or inactive are those of the source. The calls were made as follows: active = hit-call score of the fitted dose curve at least 0.9, where 1 is the maximum; inconclusive = response in the unintended direction; inactive = score below 0.9.
# System: Japanese medaka Glucocorticoid Receptor (GR), gene 101170451
# Assay: ATG_jmGR_EcoTox2: Attagene TRANS-FACTORIAL EcoTox-2 HepG2 Assay for Japanese medaka Glucocorticoid Receptor (GR)
# Description: ATG_EcoTox2 is a cell-based, multiplexed assay created by modifying the existing Attagene TRANS-FACTORIAL system to include a panel of nuclear receptors from some or all the following species: human (Homo sapiens), african clawed frog (Xenopus laevis), rainbow trout (Oncorhynchus mykiss), japanese medaka (Oryzias latipes), and zebrafish (Danio rerio). The ECOTOX2-FACTORIAL format uses HepG2, a human liver cell line, with measurements taken at 24 hours after chemical dosing in a 24-well plate. ATG_jmGR_EcoTox2 is one of 29 assay components calculated in the ATG_EcoTox2 assay. It is designed to make measurements of mRNA induction, a form of inducible reporter, as detected with fluorescence intensity signals by Reverse transcription polymerase chain reaction (RT-PCR) and Capillary electrophoresis technology.The assay endpoint ATG_jmGR_EcoTox2 was analyzed in the positive analysis fitting direction relative to DMSO as the negative control and baseline of activity. Using a type of inducible reporter, measures of mRNA for gain-of-signal activity can be used to understand the reporter gene at the transcription factor-level as they relate to the gene for glucocorticoid receptor. Furthermore, this assay endpoint can be referred to as a primary readout, because this assay has produced multiple assay endpoints where this one serves a reporter gene function. To generalize the intended target to other relatable targets, this assay endpoint is annotated to the nuclear receptor intended target family, where the subfamily is steroidal.
# Human liver HepG2 cells are transiently transfected with multiple reporter transcription units (MRTUs) in 6-well plates using FuGene 6 reagent (Roche; 3 ml FuGene/1 mg DNA). The MRTU constructs are regulated by a cis-regulating element (promoter). Each RTU expresses a GAL4-UAS that regulates the transcription of a nearby target reporter gene sequence. A major difference between the CIS and TRANS system is that in CIS activities of endogenous TFs are measured, whereas the TRANS assay evaluates changes in activities of exogenous, chimeric NR-Gal4 proteins. […] At the end of 24 hour incubation, total RNA was isolated using TriZol reagent (Invitrogen). The isolated RNA is then reverse-transcribed using oligo(dT) primer and Mo-MLV reverse transcriptase (Invitrogen) with DNAse I (Ambion) treatment for 30 min. The one-tenth of the produced cDNA was amplified by PCR using Taq DNA polymerase (Invitrogen) and two reporter sequence-specific primers. The PCR products were fluorescently labeled by primer extension with 6-arboxyfluorescein (6-FAM) 5'-labeled reporter sequence-specific primer (2 min at 95 C, 20 s at 68 C and 10 min at 72 C) and these products were digested with 5U of HpaI (New England Biolabs) for 2h at 37 C. The fragments were purified using Qiaquick PCR columns (Qiagen), analyzed on an ABI 3130xL genetic analyzer (Applied Biosystems) with peak positions identified by using a set of X-rhodamine (ROX)-labeled MapMarker1000 molecular weight standards (BioVentures). The raw capillary electrophoresis data was processed using Attagraph software (Attagene).
SMILES,outcome,AC50
CC(C)(Oc1ccc(CCNC(=O)c2ccc(Cl)cc2)cc1)C(=O)O,inactive,–
CC(C)OC(=O)C(C)(C)Oc1ccc(C(=O)c2ccc(Cl)cc2)cc1,inactive,–
C[C@@H]1C[C@H]2[C@@H]3CCC4=CC(=O)C=C[C@]4(C)[C@@]3(F)[C@@H](O)C[C@]2(C)[C@@]1(O)C(=O)COP(=O)(O)O,–,14.8 nM (active)
Cc1cccc(Nc2cc(Cl)nc(SCC(=O)O)n2)c1C,inactive,–
CC(C)(Oc1ccc(C2CC2(Cl)Cl)cc1)C(=O)O (stereo not drawn),inactive,–
C[C@]12C=CC(=O)C=C1CC[C@@H]1[C@@H]2C(=O)C[C@@]2(C)[C@H]1CC[C@]2(O)C(=O)CO,inactive,–
CC(C)(Oc1ccc(Cl)cc1)C(=O)O,inactive,–
Cc1ccc(C)c(OCCCC(C)(C)C(=O)O)c1,inactive,–
